# LmPK inhibitor = qHTS Assay for Inhibitors of Leishmania Mexicana Pyruvate Kinase (LmPK). purified LmPK, Kinase-Glo ATP luminescence, 1 h. Potency, µM (series often up to 57.5 µM), for inactives: at the top dose activity change, negative = inhibition, most hits filed as inhibitors. 0.37% of 290,000 active; further: potency means the concentration at half of the fitted maximal effect; on the % scale 0 is the no-effect control and ±100 the full control effect
# Target sequence (Q27686 whole entry, looked up): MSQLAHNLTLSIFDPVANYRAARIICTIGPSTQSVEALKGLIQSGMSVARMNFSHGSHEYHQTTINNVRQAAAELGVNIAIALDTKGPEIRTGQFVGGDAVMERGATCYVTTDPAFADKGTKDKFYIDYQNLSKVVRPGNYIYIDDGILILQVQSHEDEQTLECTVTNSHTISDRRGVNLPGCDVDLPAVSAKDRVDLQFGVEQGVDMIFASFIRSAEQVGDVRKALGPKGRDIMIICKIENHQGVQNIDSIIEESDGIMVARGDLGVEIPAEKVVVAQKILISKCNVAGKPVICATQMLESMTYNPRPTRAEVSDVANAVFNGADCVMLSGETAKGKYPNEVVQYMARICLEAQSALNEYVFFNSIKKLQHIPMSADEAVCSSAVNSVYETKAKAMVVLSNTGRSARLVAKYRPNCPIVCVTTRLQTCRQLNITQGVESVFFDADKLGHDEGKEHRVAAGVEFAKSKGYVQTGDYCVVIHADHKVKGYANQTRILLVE
#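 Kinase-Glo luminescence read after 1 h RT reaction of 0.1 nM LmPK with 0.5 mM PEP and 0.1 mM ADP. Activity scaled between uninhibited and enzyme-free controls.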
# Shiga inhibitor = A qHTS for Small Molecule Inhibitors of Shiga Toxin; AID 2315, 2010; inhibition, % at 38.7 µM; Vero cells, Shiga toxin protein synthesis inhibition reporter; 9.2% of 290,000 active; in the data active means inhibition mostly above about 28%, no sharp cut-off; inactive means mostly below about 43%; further: 0% is about no effect
# TbPYK inhibitor = qHTS of Trypanosoma Brucei Inhibitors; pyruvate kinase (Trypanosoma brucei), Q57TT1; TbPYK enzyme, Kinase-Glo Plus ATP luminescence, 45 min; Potency, µM (series often up to 76.8 µM), for inactives: at the highest dose activity, negative = inhibition, hits mostly inhibitors; 0.12% of 410,000 active; AID 624173, 2012; further: potency means the concentration at half of the fitted maximal effect; on the % scale 0 is the no-effect control and ±100 the full control effect; nearly all actives have a fitted effect of over 50% in size
#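 Glycolytic pyruvate kinase of T. brucei was incubated with substrate, test compound and 130 uM ADP for 45 minutes at room temperature. Luminescent Kinase-Glo Plus signal was measured after 10 minutes.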
# RE007 growth inh = qHTS Assay for Inhibitors of the HIV-1 protein Vpr; Potency, µM (titrated, usually from 92.2 µM), inactives show at the top dose activity change, negative = less growth, usual class: inhibitors; S. pombe RE007 Vpr strain, BacTiter-Glo ATP luminescence, 24 h; 0.21% of 360,000 active; AID 651644, 2012; active means well fitted falling curve with a large enough effect; inconclusive means small, poorly fitted or top-dose-only effect; inactive means no such curve, though single readings can be large or run the other way; further: potency means the concentration at half of the fitted maximal effect; on the % scale 0 is the no-effect control and ±100 the full control effect; nearly all actives have a fitted effect of over 50% in size
#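 Fission yeast RE007 carrying one integrated HIV-1 vpr copy, seeded at OD 0.01 in PMG+AL medium with 23 nL pinned compound. Grown 24 h at 30 degrees; viability read by BacTiter-Glo luminescence after 5 min.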
# Cycloheximide cs = Cycloheximide Counterscreen for Small Molecule Inhibitors of Shiga Toxin; cell reporter, cycloheximide protein synthesis inhibition counterscreen; max response, %; 12% of 300,000 active; in the data active means max response mostly above about 13%, no sharp cut-off; inactive means mostly below about 14%; further: read at 38.3 µM for the half of the compounds with a filed dose; 0% is about no effect
# FBPA Giardia inh = qHTS Assay for Inhibitors of Fructose-1,6-bisphosphate Aldolase from Giardia Lamblia. A8B2U2. purified Giardia FBPA. Potency, µM (top dose mostly 59.6 µM), for the others: top-dose activity, negative = inhibition, most hits filed as inhibitors. 0.71% of 290,000 active. AID 2451, 2010; further: potency means the concentration at half of the fitted maximal effect; on the % scale 0 is the no-effect control and ±100 the full control effect; nearly all actives have a fitted effect of over 55% in size
#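 40 nM FBPA preincubated 10 min at RT with compound (up to 57.5 uM final), then substrate plus GAPDH/TPI/NAD/arsenate coupling and diaphorase/resazurin added. Fluorescence read after 20 min at RT, 525/598 nm.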
# Starred values were filed as active, the others as inactive; ? = inconclusive; · = no result given; [ ] = another dose, or the depositor's remark. Shown is part of a subset that was picked to be rich in hits. Unless noted, the call rests on the fitted dose curve; in most records, active means well fitted curve in the direction sought with a large enough effect; inconclusive means small, poorly fitted or top-dose-only effect, or another doubt; inactive means no such curve, though single readings can be large; an effect the other way counts as inactive or inconclusive.
SMILES,LmPK inhibitor,Shiga inhibitor,TbPYK inhibitor,RE007 growth inh,Cycloheximide cs,FBPA Giardia inh
CC1CCN(Cc2c(C(=O)O)nnn2-c2nonc2N)CC1,4%,4,0%,4%,-1,-15%
COc1cc(-c2nnc(SCC(=O)Nc3cccc(C#N)c3)o2)cc(OC)c1OC,·,·,0%,·,·,·
BrC(=C\c1ccccc1)/C=N/n1cnnc1,-4%,31*,1%,-6%,43*,1%
CCOC(=O)c1cccc(NC(=O)CCS(=O)(=O)c2ccc3c(c2)CC(=O)N3C)c1,·,·,0%,·,·,·
N#C/C(=N\Nc1ccccc1F)C(=N)N1CCCCC1,1%,114*,1%,-1%,51*,-28%
CC(O)c1cccc(NC(=O)CCCc2ccccc2)c1 (configuration not stated),6%,49*,5%,3%,12,0%
O=C(Cc1ccccc1)N1CCC(c2ccccc2)C1 (configuration not stated),8%,80*,2%,3%,28*,4%
COc1ccc(N/C=C/C(=O)c2cc(OC)c(OC)c(OC)c2)cc1,1%,·,-7%,6%,17*,11%
Cc1ccc(NS(=O)(=O)c2ccc(C(=O)NCc3cccnc3)cc2)cc1,-8%,76*,12%,-24%,55*,·
Cc1cc(C)c(Cn2cnc3nc4c(cc3c2=O)CCCC4)c(C)c1,·,·,2%,·,·,·
COCCCNc1ncnc2c1nnn2C,·,·,0%,·,·,·
O=[N+]([O-])c1ccccc1CNCCO,·,·,-2%,-12%,·,·
CC(C)(C)c1ccc(C(=O)Nc2ccc(O)c3c(=O)cc(-c4ccccc4Cl)oc23)cc1,8%,33,3%,0%,4,-2%
CC(O)CN1CC(O)=C(c2nc3ccccc3s2)C1=N (configuration not stated),9%,21,-9%,-2%,17*,2%
COc1ccc(OC(=O)c2cc(-c3ccc4c(c3)OCCO4)on2)cc1,·,·,6%,·,·,·
CCCCOc1ccc(C(=O)NC)cc1,-2%,20,0%,5%,21,4%
O=c1/c(=C\c2cccnc2)sc2nc3ccccc3n12,-2%,127*,5%,5%,31*,9%
Cc1ccc(NC(=O)/C(C#N)=C/c2ccc(C)s2)c(C)c1,13%,53,5%,-3%,40*,2%
CCOc1ccc(OCCC(=O)Nc2ccc(N3CCOCC3)cc2N2CCOCC2)cc1,·,·,-4%,-17%,·,·
COc1cc(/C=N/Nc2nc3ccccc3[nH]2)cc(Br)c1OCC(=O)N(C)C,8%,139*,1%,-17%,37*,-16%
CC1Cc2ccccc2N1C(=O)CSC1=NCCS1 (configuration not stated),3%,46,1%,2%,11,0%
Cc1cc(-c2n[nH]c(=S)n2-c2ccccc2C)cs1,10µM*,26,?,0%,12,-1%
CC1CN(S(=O)(=O)c2cccc(C(=O)N(Cc3nnc(-c4ccccc4Cl)o3)C3CC3)c2)CC(C)O1 (configuration not stated),·,·,2%,12%,·,·
Oc1ccc2ccccc2c1CNc1ccc(Br)cc1,4%,-5,-16%,-14%,5,-9%
CN(C(=O)COC(=O)c1cncc(Br)c1)C1CCCCC1,·,·,3%,-7%,·,·
N#Cc1ccc(OCc2ccc(C(=O)O)o2)cc1,1%,4,-6%,5%,-3,2%
Cc1ccccc1C(=O)c1c[nH]c(C(=O)NCC2CCCO2)c1 (configuration not stated),-1%,-1,3%,0%,-2,4%
O=C(OCc1ccc([N+](=O)[O-])cc1)c1cc(=O)c2ccccc2o1,0%,26,-9%,-16%,9.7*,-3%
CCOc1ccc(S(=O)(=O)n2nc(C)c(S(=O)(=O)N3CCCCC3)c2C)cc1,·,·,-7%,·,·,·
